These sequences were tested against PDE1C (assay: pooled miR-30 sensor sort-seq; sequence = guide strand). Conditions: shRNA.

Row | Sequence | sensor-assay potency score (higher = more potent)
1 | TAAGATCTACCACTGAAGCTTC | -0.318
2 | TTTTCCTCTGCTTCCTTCTTGG | -0.143
3 | TTTTGTGCTTGCTGTATCCCAC | -0.201
4 | TTGAGTAAAAATCTCACGTTGT | 0.531
5 | TTTGAAGTCACCATTCTGTTGC | 0.443
6 | TTTGAGTAAAAATCTCACGTTG | -0.294
7 | TTTTCTTTGAATCATTTCCGAT | -1.12
8 | TTTCTTTGAATCATTTCCGATG | -0.853
9 | TAGAGTGATCCTTCTTGTCTGT | 0.0178

Each sequence was assayed against PDE8B in the same assay as above. Conditions: shRNA.

Row | Sequence | sensor-assay potency score (higher = more potent)
10 | AATCTCTAGAACTCTGTCCAAG | -1.58
11 | TATATTTATAACCTTTGTGATG | -1.47
12 | TAGCAAGCAATTATGCTGCTAT | 0.445
13 | ATTGATTATATTTATAACCTTT | -0.571
14 | TTCATCTTTGGTACCCAGCTGA | -0.0849
15 | TACAATAATTTCATGATGCTTA | -0.231
16 | ATCGCTCTGACTATCTTCCTTT | -0.16
17 | TCTTAGTAAACACATACTCGTT | -0.91
18 | TTGCATTCACAGTCGCTGCCTT | -0.0743
19 | TTAAAAACTCACATACTCCAAA | -0.433
20 | TTAGTAAACACATACTCGTTTC | -0.767
21 | TAAACACATACTCGTTTCCTGA | -0.83

What follows are sequences tested against PDGFRB in the same assay as above. Conditions: shRNA.

Row | Sequence | sensor-assay potency score (higher = more potent)
22 | TCAGCTCTGACACATACCGGGT | -1.42
23 | TTGCTGTAGAGCTCCGCGCTGG | -0.717
24 | TCTTTTTGTAACCTTCGCCCAA | -0.683
25 | TAGCACTGGAGACTCGTTGATC | -0.385
26 | TAACAGGAGAGACAGCAACAGC | -1.23
27 | AAAGTCACAGATCTTGACCAGC | -0.788
28 | TTGACGGCCACTTTCATCGTGG | -0.193
29 | TAGTCCACCGACTCGTCCTTGC | -0.654
30 | TTGATCAAAGTTGCTCGGCAGG | -0.679
31 | TTTGATGGCATTGTAGAACTGC | 0.772
32 | TTGGTCAGTGTGAGCACGCTGG | -0.355

Each sequence was assayed against PDIA5 in the same assay as above. Conditions: shRNA.

Row | Sequence | sensor-assay potency score (higher = more potent)
33 | TAATTCAACCTTTTTGTCCTTC | 0.526
34 | TCAACCTTTTTGTCCTTCGGGC | -0.306
35 | TACTTTTCTGCGAACTTCCCAT | -0.283
36 | TAGTCTTTCATGGTCTCCCTCC | -0.586
37 | TAGAACATGACCAAGGTGTGTT | 0.669
38 | TTTGACACAGTCAACAGCGGCA | -0.283
39 | TTCTTCTTCAGGGTCTCCCGGA | -0.62
40 | TTCAACGTAGGAAACTCTGAGA | -0.249

Reference: the OligoGym collection
